{"source": "PubChem BioAssay AID632", "about": "(National Center for Advancing Translational Sciences (NCATS), 2007)", "note": "This is one part of the list. Unmarked numbers belong to inactive results. Active and inactive are the calls of the source.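 How the source made its calls: active means compound lowering the Hsp90 and TPR2A binding signal, whether or not the linker counterscreen also flagged it as an artifact; inactive means the rest.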", "data": [{"test_system": "Hsp90 C-terminal peptide / TPR2A co-chaperone interaction", "test": "Confirmation Concentration-Response Assay and Counterscreen for Disrupters of an Hsp90 Co-Chaperone Interaction", "conditions": "AlphaScreen TPR2A-His6 / biotin-Hsp90 peptide binding; at 46 µM (top of the series) unless noted", "from_the_text": "NIH Chemical Genomics Center [NCGC] NIH Molecular Libraries Screening Centers Network [MLSCN] MLSCN Grant: X01 MH077625-01 NCGC Assay Overview: Hsp90 (heat shock protein 90) is the essential molecular chaperone and it accounts for 1-2% of all cytosolic proteins and is critical for the activity of diverse cellular proteins that are involved in a variety of cellular processes, including development, cell cycle, and steroid hormone signaling. Its client proteins include signaling kinases such as IGF1R, Akt, v-Src, Raf-1; regulators of cell survival such as Bcr-Abl; and transcription factors such as mutated p53, estrogen and progesterone receptors. Hsp90 has emerged as an important target for cancer treatment due to its essential role in maintaining transformation and regulating the function of oncogenic signaling proteins. The in vivo function of Hsp90 is regulated by the binding and hydrolysis of ATP at its N-terminal. Geldanamycin binds to ATP site and inhibit Hsp90 function. Geldanamycin and its analogues are under clinical trials in cancer patients. […] This domain contains the binding site for tetratricopeptide repeat (TPR) domains on HOP (Hsp Organizing Protein). TPR is a structural motif used by a significant number of cochaperones by which the in vivo function of Hsp90 is regulated. TPR2A on HOP binds specifically to MEEVD motif of the C-terminal of Hsp90. […]\nNCGC Assay Protocol Summary: The assay was performed to confirm activity from an initial qHTS screen, and to counterscreen for alpha screen platform artifacts. All samples were reordered, as powders when available, and sample material was evaluated for impurities and/or incorrect molecular mass at NCGC. […] Plates were read on EnVision (PerkinElmer, Boston, MA).TPR2A-His6 was produced using a bacteria expression system and purified using a well developed method (Ghosh et al., 2000). […] TPR2A-His6 binding to biotin-Hsp90 will bring streptavidin donor beads and nickel chelate acceptor beads (PerkinElmer) together and can be measured by Alpha reading by EnVision (PerkinElmer). […]", "values": [{"smiles": "Cc1nnc2[nH]c(=O)n(C)c(=O)c2n1", "activity, negative = inhibition": "5.91% [at 40 µM]"}, {"smiles": "CCOC(=O)c1c(NC(=O)CSc2nnc(Cc3csc(N)n3)n2C)sc(C)c1C", "activity, negative = inhibition": "-99.5% [alpha-screen platform artifact] (active)"}, {"smiles": "Oc1c(C(c2ccccn2)N2CCOCC2)ccc2cccnc12", "note": "(stereo not drawn)", "activity, negative = inhibition": "-99.8% [alpha-screen platform artifact] (active)"}]}]}
